# Source: PubChem BioAssay
# GLP-1R inv ag: qHTS of GLP-1 Receptor Inverse Agonists (Inhibition Mode). Glucagon-like peptide 1 receptor (Homo sapiens), P43220. HEK293 GLP-1R CRE-luciferase, luminescence, 24 h; GLP-1R form is constitutively active. Potency, µM (titrated, usually from 38.3 µM), inactives show at the top dose activity change, negative = inhibition, hits mostly inhibitors. 410,000 compounds, 1.6% hits; note: % is set by controls: 0 for no effect and ±100 for the full control effect; nearly all actives have a fitted effect of over 55% in size
# Target sequence (P43220 whole entry, looked up): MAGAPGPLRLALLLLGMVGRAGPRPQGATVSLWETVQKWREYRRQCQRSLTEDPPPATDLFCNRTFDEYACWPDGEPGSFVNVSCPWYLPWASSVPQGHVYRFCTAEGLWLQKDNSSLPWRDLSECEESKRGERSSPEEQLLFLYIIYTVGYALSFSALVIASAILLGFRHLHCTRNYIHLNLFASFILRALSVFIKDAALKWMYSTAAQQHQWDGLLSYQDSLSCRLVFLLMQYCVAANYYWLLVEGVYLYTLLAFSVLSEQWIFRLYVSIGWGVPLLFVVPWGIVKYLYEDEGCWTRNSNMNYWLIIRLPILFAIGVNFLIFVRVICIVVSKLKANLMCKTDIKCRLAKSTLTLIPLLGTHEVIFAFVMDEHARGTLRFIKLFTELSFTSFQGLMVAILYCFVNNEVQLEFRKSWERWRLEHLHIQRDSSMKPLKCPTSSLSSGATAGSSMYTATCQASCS
#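 qHTS in 1536-well format: reporter HEK293 cells expressing constitutive GLP-1R activity in DMEM + 10% Nu serum, 24 hr with compounds at 37 deg C, luminescence read after 12 min with detection reagent.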
# GLP1R cytotox: qHTS of GLP-1 Receptor Inverse Agonists: Cytotox Screen; Potency, µM (series often up to 38.3 µM), for the others: at the top dose activity change, negative = inhibition, hits mostly inhibitors; HEK293 cAMP-luciferase reporter cells, luminescence, 24 h; 410,000 compounds, 0.13% hits; AID 624418, 2012;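 note: loss of luciferase light is scored as toxicity; % is set by controls: 0 for no effect and ±100 for the full control effect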
#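 Luminescence readout: signal drop marks cytotoxicity. Plated cells grew 12 h at 37 °C, 5% CO2, received 23 nL compound for 24 h, then got luciferase reagent, read after 12 min at RT.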
# GLP1R ag: qHTS of GLP-1 Receptor Agonists; Glucagon-like peptide 1 receptor (Homo sapiens), P43220; HEK293 GLP-1R CRE-luciferase, luminescence, 4-6 h; cells express a hypersensitive GLP-1R form; Potency, µM (doses to about 45.6 µM), for the others: top-dose activation, hits mostly activators; 380,000 compounds, 0.007% hits; AID 624172, 2012; note: % of control where 0% means no effect
# * = called active by the depositor; u = inconclusive; x = no result given; ! = not active in a repeat. This is a sample that favours compounds with a hit; in the whole collection about 1.7% have one here. Calls come from the whole dose curve; as a rule, active = well fitted curve in the direction sought with a large enough effect; inconclusive = small, poorly fitted or top-dose-only effect, or another doubt; inactive = no such curve, though single readings can be large; an effect the other way counts as inactive or inconclusive. Potency is the fitted concentration of half-maximal effect.
SMILES,GLP-1R inv ag,GLP1R cytotox,GLP1R ag
Cc1ccc(-c2nnc(SCC(=O)NC(C)(C)C)nc2-c2ccc(C)cc2)cc1,11µM*,0%,x
COCCN1C(=O)CCC1(C)c1nnnn1-c1ccc2ccccc2c1 (stereo not given),-6%,-10%,x
O=C(Oc1c(-c2ccccc2)oc2ccccc2c1=O)c1ccccc1,5µM*,72%,-1%
COc1ccc([C@@H]2CC=C(C(=O)O)[C@H](c3cccc(Cl)c3)N2S(=O)(=O)c2ccccc2C)cc1,u,-12%,-5%
COc1ccc(C(C(=O)Nc2ccc(C(C)C)cc2)N(C)C(=O)Cc2cccs2)cc1 (stereo not given),3.2µM*,-11%,x
Cc1nc2c3ccccc3nc(NNC(=O)CCC(=O)NCCC(C)C)n2n1,16%,7%,3%
CCCCNC(=O)C1Cc2cc(S(=O)(=O)N3CCCCC3)ccc2N1C(C)=O (stereo not given),-12%,-7%,-1%
COc1cc2nc(SCc3ccc(C)cc3)n3nc(CCn4nc(C)cc4C)nc3c2cc1OC,-9%,30%,-3%
O=C(CN1CCCCC1)N1c2ccccc2Oc2ccccc21,u,-7%,8%
COc1ccc(C(=O)NNc2ccccc2)cc1,u,17%,-18%
C[C@]12CC[C@H](O)CC1=CCC1C2CC[C@@]2(C)C1CC[C@@H]2NCc1ccccc1 (stereo not given in full),-11%,6%,13%
O=C(CSc1cccc[n+]1[O-])c1cc(Cl)ccc1Cl,u,0.89µM*,7%
CCOc1ccc2nc(NS(=O)(=O)Cc3ccccc3)sc2c1,10µM*,u,4%
COC(=O)N[C@H](C(=O)N[C@@H](Cc1ccccc1)[C@@H](O)CN(Cc1ccc(-c2ccccn2)cc1)NC(=O)[C@@H](NC(=O)OC)C(C)(C)C)C(C)(C)C,x,x,-2%
OCCNC(=S)Nc1cccc(Cl)c1Cl,16%,22%,0%
Cc1ccnc(NC(=O)c2cccc(OC(F)F)c2)n1,16%,0%,14%
CN(C)N1C(N)=C(C#N)C(c2cccs2)C2=C1CC(C)(C)CC2=O (stereo not given),18%,17%,10%
C/C(=N\NC(=O)c1n[nH]c2c1CCC2)c1ccco1,1.8µM*,13%,-6%
CCc1ccccc1NC(c1nnc(-c2cccc(F)c2)o1)c1ccc(F)cc1Cl (stereo not given),11µM*,-1%,x
O=C1c2ccccc2C(=O)N1CC(=O)N1c2ccccc2CCc2ccccc21,0%,-21%,-3%
CC12CCC(C(=O)n3c1nc1ccccc13)C2(C)C (stereo not given),1.6µM*,22%,7%
CCN(Cc1ccccc1)S(=O)(=O)c1ccc(C(=O)N(CCCN(C)C)c2nc3cc(C)cc(C)c3s2)cc1,u,u,11%
CCCn1c(CCNc2nc(-c3ccc(Cl)c([N+](=O)[O-])c3)cs2)nc2cc(Cl)c(Cl)cc21,8%,5%,0%
COc1cc(-c2cc(C(=O)Nc3ccc(S(=O)(=O)NCc4ccco4)cc3)c3ccccc3n2)cc(OC)c1OC,2µM*,-11%,2%
COc1ccc(NC(=O)C(NC(=O)Cc2cccs2)c2ccc(OC)cc2)cc1 (stereo not given),2%,-8%,x
SMILES,GLP-1R inv ag,GLP1R cytotox,GLP1R ag
COC(=O)CNC(c1ccccc1)c1cc(Br)ccc1NC(=O)c1ccccc1 (stereo not given),u,12%,x
NC(=S)N/N=C/c1ccc2ccccc2c1,5.6µM*,3.2µM*,-1%
Cc1cccc(NC(=O)CSc2nc3ccccc3nc2N2CC(C)OC(C)C2)c1 (stereo not given),u,5%,0%
CC(C)(C)c1csc(NC(=O)c2ccncc2)n1,25%,7%,2%
Cc1cccc2nc3ccccc3cc12,4%,3%,3%
Cc1ccc(OCC(=O)Nc2c(C(=O)c3ccc(Cl)cc3)oc3ccccc23)cc1C,7%,-7%,x
O=C(Nc1ccc(OC(F)(F)F)cc1)N1CCc2nc(NCc3cccc(Oc4ccccc4)c3)ncc2C1,-63%,-17%,8%
O=C(Nc1cccc(C(F)(F)F)c1)c1cccnc1NCCO,23%,5%,-4%
O=C(Cc1cccs1)NC1CC(=O)N(c2ccccc2)C1 (stereo not given),11%,0%,x
CCn1c2ccccc2c2cc(NC(=O)CNCC3CCCO3)ccc21 (stereo not given),10µM*,-11%,10%
Cc1ccc(Cl)cc1NC1=C/C(=N\S(=O)(=O)c2cccs2)c2ccccc2C1=O,1µM*!,u,-11%
O=C(CSc1nnnn1C1CCCC1)N1CCCc2ccccc21,u,28%,19%
S=C(NCc1ccccc1)C(=S)NCc1ccccc1,10µM*,3%,11%
Cc1ccc(C)c(NC(=O)N2CCN3CCCCC3C2)c1 (stereo not given),19%,6%,x
Cc1ccc2c(c1)c1c(c(=O)n(-c3cccc(Cl)c3)c(=O)n1C)n2C,10%,0%,0%
COc1ccc(/C=C/c2ccc3cccc(O)c3n2)c(OC)c1OC,2.5µM*,-21%,-4%
C=C(C)Cn1c(SCC(=O)Nc2cccc(C)c2)nc2sc3c(c2c1=O)CCCC3,3%,27%,x
ON=C(CCc1ccccc1)CCc1ccccc1,u,0%,17%
CC(C)C(=O)NC(=S)Nc1ccc(S(=O)(=O)NC2CCCCC2)cc1,10µM*,1%,4%
COc1ccc(C(=O)c2c(C)c3ccccc3n2CC(O)CNC(C)C)cc1 (stereo not given),2.2µM*,8.9µM*,-2%
CC(C)CNS(=O)(=O)c1ccc(CCC(=O)Nc2cc(Cl)ccc2Oc2ccccc2)cc1,13µM*,4%,3%
COc1ccc(-c2nc3c4ccccc4ccn3c2CC2CCCCC2)cc1OC,15%,-2%,13%
O=C(c1cc(=O)c2ccccc2o1)N1CCCc2ccccc21,-31%,-8%,0%
Cc1nc2nc(C)c(CCC(=O)NCc3cccc(Cl)c3)c(C)n2n1,-13%,-20%,0%
CC1CCN(c2oc(-c3ccc(COc4ccc(Cl)cc4)o3)nc2C#N)CC1,1%,-7%,x
CCOc1ccc(CCN2C(=S)N([C@@H](CC(C)C)CN3CCCC3CN3C(=S)NC[C@@H]3Cc3ccc(O)cc3)C[C@@H]2CC(C)C)cc1 (stereo not given in full),10µM*,-4%,9%
O=C(CCCn1c(=O)c2cccn2c2ccccc21)NCc1ccccc1Br,12%,0%,x
